The values that follow come from PubChem BioAssay (Tox21).

SMILES strings stand for the structures. Results filed as inconclusive are left out. Active and inactive are the calls of the source. Unless noted, calls follow the shape of the dose curve; as a rule, active = well fitted curve in the direction sought with a large enough effect in the repeat runs; inconclusive = weak or mixed curves; inactive = no such curve, though single readings can be large; an effect the other way counts as inactive or inconclusive.

Assay [1] can be described thus: qHTS assay to identify small molecule antagonists of the androgen receptor (AR) signaling pathway using the MDA cell line in the presence of 0.5 nM R1881 - cell viability counter screen (AID 1259242). Also: nearly all actives have a fitted effect of over 45% in size. Also: potency is read from the fitted curve at half-maximal effect. A digest of the protocol: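 Live-cell protease fluorescence, CellTiter-Fluor, 30 min at 37C. Cells: MDA-kb2, 3,000/well, preincubated 5 hr. Compounds plus 0.5 nM R1881 final, 16 hr, 37C, 0% CO2.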

For assay [2], the target named is Androgen receptor (Homo sapiens) (UniProt P10275). Kind of assay: qHTS assay to identify small molecule antagonists of the androgen receptor (AR) signaling pathway using the MDA cell line in the presence of 0.5 nM R1881 (AID 1259243). Also: potency is read from the fitted curve at half-maximal effect; nearly all actives have a fitted effect of over 50% in size. In a few lines:
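MDA-kb2, MMTV-luc (AR/GR elements); 3,000 cells/well; cpd + 0.5 nM R1881 final; 16 hr 37C, 0% CO2; ONE-Glo 30 min RT; luminescence.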
On the technique in general: qHTS replaces the single test concentration by a dilution series.

Assay [3] deals with Estrogen receptor (Homo sapiens) (UniProt P03372). Kind of assay: qHTS assay to identify small molecule antagonists of the estrogen receptor alpha (ER-alpha) signaling pathway using the BG1 cell line in the presence of 0.1 nM 17-beta-estradiol (AID 1259244). Also: potency is read from the fitted curve at half-maximal effect; nearly all actives have a fitted effect of over 50% in size. In a few lines: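 Luminescence after ONE-Glo (30 min, room temperature) measured ERE-luciferase activity in VM7Luc4E2 cells treated 22 h with compound and 0.1 nM final 17beta-estradiol as stimulator.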
Sequence of Estrogen receptor (Homo sapiens) (P03372 whole entry, looked up): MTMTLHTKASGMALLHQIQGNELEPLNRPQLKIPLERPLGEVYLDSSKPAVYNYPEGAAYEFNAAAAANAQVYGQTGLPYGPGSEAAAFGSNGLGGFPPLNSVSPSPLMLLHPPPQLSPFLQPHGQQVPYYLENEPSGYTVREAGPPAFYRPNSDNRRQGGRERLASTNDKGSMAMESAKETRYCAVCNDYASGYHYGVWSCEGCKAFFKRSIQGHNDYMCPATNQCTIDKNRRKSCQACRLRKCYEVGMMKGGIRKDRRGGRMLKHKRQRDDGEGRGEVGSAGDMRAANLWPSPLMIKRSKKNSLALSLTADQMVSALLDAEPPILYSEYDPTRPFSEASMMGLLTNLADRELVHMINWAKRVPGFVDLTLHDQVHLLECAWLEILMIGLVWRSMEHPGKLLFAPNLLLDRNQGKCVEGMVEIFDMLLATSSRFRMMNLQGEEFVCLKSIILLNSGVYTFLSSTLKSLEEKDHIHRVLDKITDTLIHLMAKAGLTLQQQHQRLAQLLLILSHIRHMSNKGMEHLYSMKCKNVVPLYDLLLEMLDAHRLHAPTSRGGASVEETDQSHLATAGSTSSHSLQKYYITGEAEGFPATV

A short description of assay [4]: qHTS assay to identify small molecule HDAC inhibitors (AID 1259364).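 Also: wild-type HCT-116 cells with endogenous class I/II HDAC activity; top concentration of the series differs between compounds; nearly all actives have a fitted effect of over 45% in size.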 In a few lines:
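HCT-116 (wild type), 1,500 cells/well, overnight; compound 2 hr 37C 5% CO2; HDAC-Glo I/II reagent 30 min RT; luminescence readout.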

Assay [5] in a line: qHTS assay to identify small molecule agonists of the sonic hedgehog signaling (Shh) pathway - cell viability counter screen (AID 1259366). Also: nearly all actives have a fitted effect of over 50% in size. Also: potency is read from the fitted curve at half-maximal effect. In a few lines: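 In quantitative high-throughput format, 3T3 Gli1-Luc cells were exposed to compounds for 24hr and multiplexed for viability using CellTiter-Fluor, incubated 1hr at 37C before the fluorescence read.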
A short description of assay [6]: qHTS assay to identify small molecule antagonists of the sonic hedgehog signaling (Shh) pathway - cell viability counter screen (AID 1259367). Also: nearly all actives have a fitted effect of over 55% in size. Also: potency is read from the fitted curve at half-maximal effect. A digest of the protocol: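 Cytotoxicity was assessed in parallel with Shh reporter activity by measuring live-cell protease fluorescence (CellTiter-Fluor) in NIH/3T3 cells stably carrying Gli1-Luc, treated with compound under conditioned medium stimulation for 23 hr plus 1 hr reagent incubation.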

Assay [7] can be described thus: qHTS assay to identify small molecule agonists of the sonic hedgehog signaling (Shh) pathway (AID 1259368; calls by dose curve;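 also: NIH/3T3-derived 3T3Gli1-Luc cells carrying a stable Gli1-driven firefly luciferase reporter; series mostly up to about 92 µM; nearly all actives have a fitted effect of over 15% in size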). In a few lines: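 Read-out: firefly luciferase luminescence from a Gli1 response element reporter stably integrated in NIH/3T3-derived 3T3Gli1-Luc cells, measured 30 min at room temperature after reagent addition. Compound exposure lasted 24 hr at 37 C, 5% CO2.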

A short description of assay [8]: qHTS assay to identify small molecule phospholipidosis (PLD) inducers (AID 1259344; active = well fitted curve in the direction sought with a large enough effect; an effect the other way counts as inactive or inconclusive). In a few lines:
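Cells (HepG2, 900 per well) attach for 4 h, receive LipidTOX Red and compound together, incubate 24 h at 37 C, are fixed 30 min with paraformaldehyde/Hoechst, then imaged at one site per well.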

Assay [9] in a line: qHTS assay to identify small molecule HDAC inhibitors - cell viability counter screen (AID 1259365). Also: series mostly up to about 92 µM; nearly all actives have a fitted effect of over 50% in size. A digest of the protocol: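 Measured quantity is CellTiter-Glo luminescence from wild-type HCT-116 cells after compound incubation of 2hr at 37C, 5% CO2; reagent developed 30min at room temperature.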

Sequence of Androgen receptor (Homo sapiens) (P10275 whole entry, looked up): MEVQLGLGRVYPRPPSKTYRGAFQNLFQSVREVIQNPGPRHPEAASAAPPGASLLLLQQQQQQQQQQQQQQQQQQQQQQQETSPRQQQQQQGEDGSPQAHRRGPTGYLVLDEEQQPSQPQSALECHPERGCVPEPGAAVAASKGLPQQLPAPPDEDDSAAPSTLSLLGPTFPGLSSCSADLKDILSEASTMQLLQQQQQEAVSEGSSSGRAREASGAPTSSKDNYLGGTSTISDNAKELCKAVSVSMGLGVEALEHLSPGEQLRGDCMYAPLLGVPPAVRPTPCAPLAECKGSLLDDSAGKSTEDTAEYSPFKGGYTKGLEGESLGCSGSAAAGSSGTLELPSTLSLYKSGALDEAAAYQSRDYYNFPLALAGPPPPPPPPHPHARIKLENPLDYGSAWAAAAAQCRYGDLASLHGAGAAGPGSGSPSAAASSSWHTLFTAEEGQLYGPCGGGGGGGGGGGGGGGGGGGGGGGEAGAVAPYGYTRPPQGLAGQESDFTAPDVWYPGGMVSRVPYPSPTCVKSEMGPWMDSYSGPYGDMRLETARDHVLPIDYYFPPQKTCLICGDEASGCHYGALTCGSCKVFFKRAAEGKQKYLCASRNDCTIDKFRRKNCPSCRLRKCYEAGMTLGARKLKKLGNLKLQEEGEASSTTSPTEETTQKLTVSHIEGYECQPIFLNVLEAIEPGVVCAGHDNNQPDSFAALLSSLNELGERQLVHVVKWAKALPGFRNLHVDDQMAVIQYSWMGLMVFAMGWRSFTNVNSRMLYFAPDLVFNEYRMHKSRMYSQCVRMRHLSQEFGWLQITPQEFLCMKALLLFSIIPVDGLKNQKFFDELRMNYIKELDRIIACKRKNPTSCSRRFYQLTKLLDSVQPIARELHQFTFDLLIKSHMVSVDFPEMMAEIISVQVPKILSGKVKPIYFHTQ

Consider `O=C1c2ccccc2C(=O)C1C(=O)C(c1ccccc1)c1ccc(Cl)cc1` (stereo not drawn), for which the Potency result in [1], in assay [4], in assay [5], in assay [6] and in [7] was “inactive” in each case. For the same compound, the Potency was 21.7 µM (active) in assay [2] and 27.3 µM (active) in assay [3].

Turning to `CCCN(CCC)c1c([N+](=O)[O-])cc(S(N)(=O)=O)cc1[N+](=O)[O-]`, the Potency entry in assay [8] and in assay [4] was “inactive” each time. The Potency was 54.5 µM (active) in assay [5] and 24.3 µM (active) in [6].

Take `CCCOCC(=Nc1ccc(Cl)cc1C(F)(F)F)n1ccnc1`: the Potency entry in [4] and in assay [7] was “inactive” in each case. Further, the Potency in assay [6] is 54.4 µM (active).

In the case of `CC(C)(C)c1ccc(CSc2cnn(C(C)(C)C)c(=O)c2Cl)cc1`, the Potency was 0.0686 µM (active) in assay [1] and 0.0154 µM (active) in assay [3]. Also, the Potency entry in assay [4], in assay [9], in [5] and in assay [6] was “inactive” in each case.

In the case of `Oc1ccc(C2(c3ccc(O)cc3)c3ccccc3-c3ccccc32)cc1`, the Potency entry in [1], in [4], in assay [9] and in assay [7] was “inactive” in each case. The Potency in assay [3] was 1.72 µM (active); in assay [5], 54.5 µM (active); in assay [6], 27.3 µM (active).

Consider `CCc1cc(C)cc(CC)c1-c1c(OC(=O)C(C)(C)C)n2n(c1=O)CCOCC2`, for which the Potency entry in assay [1], in [4], in [9] and in assay [7] was “inactive” throughout. The Potency is 27.3 µM (active) in [5] and 15.4 µM (active) in assay [6].
